The full data set covers some 8,800 targets. This sample favours those with a hit. About 0.5% of all pairs of compound and target were hits.
Key:
Assay in all cases: log2 fold change, soluble protein after heating vs DMSO (PISA); higher = thermal stabilisation; K562 lysate, 10 uM; active = over 0.2 and 3.5 SD of the protein, either way, in both replicates (recomputed)
[1] = compound: CC(=O)c1cnc2ccc(-c3cc(Cl)c(O)c(Cl)c3)nc2c1N[C@H]1CC[C@H](CN(C)C)CC1
Method in brief: (§1)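 To prepare the extract, K562 pellets were dounce-homogenised in PBS pH 7.4 with 1 mM MgCl2, giving crude material at 1 mg/mL protein. This was treated with 10 μM compound for 30 min, then heated in aliquots for 3 min over 48°C-58°C before pooling and addition of NP-40 to 0.5% at 4°C. Centrifugation at 21,000xg for 90 min left soluble protein in the supernatant, which TMTpro 16plex LC-MS/MS quantified with equalised channel sums. Results are log-two fold changes in thermal stability compared with solvent controls, from duplicates.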

ralimetinib = compound: CC(C)(C)Cn1c(N)nc2ccc(-c3[nH]c(C(C)(C)C)nc3-c3ccc(F)cc3)nc21 [ralimetinib]
Method in brief: as §1

[2] = compound: CC(C)(O)CC(=O)NCCn1ccc2ncnc(Nc3ccc(Oc4cccc(C(F)(F)F)c4)c(Cl)c3)c21
Method in brief: as §1

[3] = compound: CC(C)C1=C2N=C(C=C(N2N=C1)NCC3=CC=CC=C3)NCCCCCCN
Method in brief: as §1

[4] = compound: CC1=C(C(CC(=O)N1)C2=CC=C(C=C2)C(F)(F)F)C(=O)NC3=C(C=C4C(=C3)C=NN4)F
Method in brief: as §1

[5] = compound: CC1=C(C2=C(C=C1)C(=O)C3=CC=CC=C3N2CCCN)C
Method in brief: as §1

[6] = compound: CC1=C(C=C(C=C1)NC(=O)C2=CC(=CC=C2)C(C)(C)C#N)NC3=CC4=C(C=C3)N=CN(C4=O)C
Method in brief: as §1

[7] = compound: CC1=C(C=C(C=C1)NC(=O)C2=CC(=CC=C2)N(C)C)NC(=O)C3=CC=C(C=C3)O
Method in brief: as §1

[8] = compound: CC1=CC=C(C=C1)SC2=C3C=C(SC3=CN=C2)C(=O)N
Method in brief: as §1

vemurafenib = compound: CCCS(=O)(=O)Nc1ccc(F)c(C(=O)c2c[nH]c3ncc(-c4ccc(Cl)cc4)cc23)c1F [vemurafenib]
Method in brief: as §1

[9] = compound: CCCS(=O)(=O)Nc1ccc(F)c(C(=O)c2c[nH]c3ncc(Cl)cc23)c1F
Method in brief: as §1

[10] = compound: CC[C@@H]1C(=O)N(C)c2cnc(Nc3ccc(C(=O)NC4CCN(C)CC4)cc3OC)nc2N1C1CCCC1
Method in brief: as §1

volasertib = compound: CC[C@@H]1C(=O)N(C)c2cnc(Nc3ccc(C(=O)N[C@H]4CC[C@H](N5CCN(CC6CC6)CC5)CC4)cc3OC)nc2N1C(C)C [volasertib]
Method in brief: as §1

[11] = compound: CCn1c(C(=O)N(C2CC2)C2CC2)cc2c3c(ncn3C)c(Nc3cc(C)n(C)n3)nc21
Method in brief: as §1

[12] = compound: CCn1cc(-c2ccnc3[nH]c(-c4cccc(CN(C)C)c4)cc23)c(-c2ccc(NC(=O)N(C)C)cc2)n1
Method in brief: as §1

[13] = compound: CN1CCC(CNc2ccc3ncc(-c4cccc(OC(F)(F)F)c4)n3n2)CC1
Method in brief: as §1

saracatinib = compound: CN1CCN(CCOc2cc(OC3CCOCC3)c3c(Nc4c(Cl)ccc5c4OCO5)ncnc3c2)CC1 [saracatinib]
Method in brief: as §1

sotrastaurin = compound: CN1CCN(c2nc(C3=C(c4c[nH]c5ccccc45)C(=O)NC3=O)c3ccccc3n2)CC1 [sotrastaurin]
Method in brief: as §1

ibrutinib = compound: C=CC(=O)N1CCC[C@@H](n2nc(-c3ccc(Oc4ccccc4)cc3)c3c(N)ncnc32)C1 [ibrutinib]
Method in brief: as §1

barasertib = compound: CCN(CCCOc1ccc2c(Nc3cc(CC(=O)Nc4cccc(F)c4)[nH]n3)ncnc2c1)CCOP(=O)(O)O [barasertib]
Method in brief: as §1

Measured: log2 fold change

UBIAD1 (UniProt Q9Y5Z9)
UniProt Q9Y5Z9, sequence (Q9Y5Z9 whole entry, looked up): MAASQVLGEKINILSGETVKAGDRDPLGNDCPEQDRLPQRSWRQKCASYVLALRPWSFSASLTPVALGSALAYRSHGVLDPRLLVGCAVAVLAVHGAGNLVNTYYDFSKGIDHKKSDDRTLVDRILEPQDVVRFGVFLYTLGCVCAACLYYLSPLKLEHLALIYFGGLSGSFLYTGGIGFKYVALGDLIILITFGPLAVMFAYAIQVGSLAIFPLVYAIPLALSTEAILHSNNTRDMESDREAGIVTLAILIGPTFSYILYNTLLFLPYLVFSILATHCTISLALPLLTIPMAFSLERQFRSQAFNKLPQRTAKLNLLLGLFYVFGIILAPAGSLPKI
inactive: [1] -0.012 | ralimetinib 0.01 | [2] 0.007 | [3] 0.067 | [4] -0.159 | [5] -0.049 | [6] 0.088 | [7] 0.012 | [8] 0.009 | vemurafenib -0.004 | [9] 0.043 | [10] 0.005 | volasertib 0.046 | [11] -0.083 | [12] 0.045 | [13] -0.335 | saracatinib -0.036 | sotrastaurin -0.079

TCF4 (UniProt P15884)
UniProt P15884, sequence (P15884 whole entry, looked up): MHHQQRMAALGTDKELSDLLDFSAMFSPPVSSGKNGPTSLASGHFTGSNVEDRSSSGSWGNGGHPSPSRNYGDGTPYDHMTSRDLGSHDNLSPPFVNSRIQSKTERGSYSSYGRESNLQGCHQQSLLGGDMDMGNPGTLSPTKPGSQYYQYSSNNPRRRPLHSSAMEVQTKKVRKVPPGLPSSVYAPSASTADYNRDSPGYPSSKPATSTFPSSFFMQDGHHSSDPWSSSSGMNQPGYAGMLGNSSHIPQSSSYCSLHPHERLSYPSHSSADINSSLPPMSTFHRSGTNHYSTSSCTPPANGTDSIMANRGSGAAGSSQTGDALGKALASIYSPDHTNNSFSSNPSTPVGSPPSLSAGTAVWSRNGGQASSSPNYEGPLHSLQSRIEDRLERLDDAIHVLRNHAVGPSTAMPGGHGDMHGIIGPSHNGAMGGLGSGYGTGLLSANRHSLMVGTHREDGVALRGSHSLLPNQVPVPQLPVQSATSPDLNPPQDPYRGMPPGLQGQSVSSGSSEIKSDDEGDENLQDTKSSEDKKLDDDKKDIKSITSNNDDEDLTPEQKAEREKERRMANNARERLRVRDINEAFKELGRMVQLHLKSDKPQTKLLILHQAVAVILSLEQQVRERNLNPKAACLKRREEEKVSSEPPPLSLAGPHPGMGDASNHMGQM
inactive: [1] -0.285 | ralimetinib -0.069 | [2] 0.005 | [4] 0.007 | [5] -0.019 | [6] -0.056 | [7] 0.003 | [8] -0.035 | [9] -0.015 | [10] -0.017 | volasertib 0.126 | [11] 0.008 | [12] -0.011 | [13] 0.03 | saracatinib 0.021 | sotrastaurin -0.017

TRPM4 (UniProt Q8TD43)
inactive: ibrutinib 0.099 | ralimetinib -0.021 | [2] -0.063 | [3] -0.325 | [5] -0.055 | [6] 0.116 | [7] 0.05 | barasertib 0.456 | [11] 0.066 | [12] -0.598 | [13] 0.156 | saracatinib 0.044 | sotrastaurin 0.11

TUBA4A (UniProt C9JQ00)
inactive: ibrutinib 0.125 | barasertib 0.267 | [12] 0 | [13] -0.045

TEC (UniProt P42680)
inactive: [1] -0.096 | [4] -0.023 | [8] 0.143 | vemurafenib -0.081 | [9] -0.119 | [10] -0.054 | volasertib 0.14

TMEM132A isoform 2 (UniProt Q24JP5)
UniProt Q24JP5, sequence (Q24JP5 whole entry, looked up): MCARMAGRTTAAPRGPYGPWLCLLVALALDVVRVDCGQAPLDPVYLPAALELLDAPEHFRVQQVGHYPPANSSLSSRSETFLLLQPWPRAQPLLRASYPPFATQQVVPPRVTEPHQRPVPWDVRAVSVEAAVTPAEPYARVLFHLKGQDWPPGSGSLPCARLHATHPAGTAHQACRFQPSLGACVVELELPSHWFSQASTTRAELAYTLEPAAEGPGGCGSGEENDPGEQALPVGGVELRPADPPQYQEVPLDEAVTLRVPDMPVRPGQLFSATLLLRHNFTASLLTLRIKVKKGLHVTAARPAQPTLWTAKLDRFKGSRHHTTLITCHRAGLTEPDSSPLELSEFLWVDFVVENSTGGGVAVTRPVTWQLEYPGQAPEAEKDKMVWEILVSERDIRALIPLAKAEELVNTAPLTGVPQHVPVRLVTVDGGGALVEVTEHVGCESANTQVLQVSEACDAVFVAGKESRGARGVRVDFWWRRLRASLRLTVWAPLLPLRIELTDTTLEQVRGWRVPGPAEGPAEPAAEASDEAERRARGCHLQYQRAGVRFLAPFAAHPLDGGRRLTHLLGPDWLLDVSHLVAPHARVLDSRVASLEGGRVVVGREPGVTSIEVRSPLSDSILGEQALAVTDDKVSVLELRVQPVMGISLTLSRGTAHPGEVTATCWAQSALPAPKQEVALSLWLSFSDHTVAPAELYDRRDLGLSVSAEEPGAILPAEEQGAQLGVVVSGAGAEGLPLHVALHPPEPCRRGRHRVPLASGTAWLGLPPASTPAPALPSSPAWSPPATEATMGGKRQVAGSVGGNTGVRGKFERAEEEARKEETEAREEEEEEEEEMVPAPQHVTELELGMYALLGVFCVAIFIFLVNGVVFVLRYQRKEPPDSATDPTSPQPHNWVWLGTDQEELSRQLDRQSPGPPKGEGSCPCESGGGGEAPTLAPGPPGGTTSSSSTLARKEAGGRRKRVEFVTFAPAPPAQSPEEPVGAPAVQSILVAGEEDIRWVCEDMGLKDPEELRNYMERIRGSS
inactive: [1] 0.676 | ralimetinib 0.065 | [2] -0.194 | [3] 0.03 | [6] 0.05 | [7] 0.015 | [8] 0.019 | [9] 0.239 | [10] -0.078 | volasertib -0.144 | [11] 0.028 | [12] 0.055 | [13] 0.3 | sotrastaurin 0.044

UBN1 (UniProt Q9NPG3)
inactive: [1] 0.015 | [5] 0.03 | [6] 0.066 | [8] 0.081 | vemurafenib -0.053 | [9] -0.069 | [10] 0.1 | volasertib 0.005 | [12] -0.127 | [13] 0.057 | saracatinib 0.04 | sotrastaurin 0.133

UBAP2, A0A0D9SFI5
inactive: [6] 0.035 | sotrastaurin 0.007

TMC1 (UniProt Q8TDI8)
UniProt Q8TDI8, sequence (Q8TDI8 whole entry, looked up): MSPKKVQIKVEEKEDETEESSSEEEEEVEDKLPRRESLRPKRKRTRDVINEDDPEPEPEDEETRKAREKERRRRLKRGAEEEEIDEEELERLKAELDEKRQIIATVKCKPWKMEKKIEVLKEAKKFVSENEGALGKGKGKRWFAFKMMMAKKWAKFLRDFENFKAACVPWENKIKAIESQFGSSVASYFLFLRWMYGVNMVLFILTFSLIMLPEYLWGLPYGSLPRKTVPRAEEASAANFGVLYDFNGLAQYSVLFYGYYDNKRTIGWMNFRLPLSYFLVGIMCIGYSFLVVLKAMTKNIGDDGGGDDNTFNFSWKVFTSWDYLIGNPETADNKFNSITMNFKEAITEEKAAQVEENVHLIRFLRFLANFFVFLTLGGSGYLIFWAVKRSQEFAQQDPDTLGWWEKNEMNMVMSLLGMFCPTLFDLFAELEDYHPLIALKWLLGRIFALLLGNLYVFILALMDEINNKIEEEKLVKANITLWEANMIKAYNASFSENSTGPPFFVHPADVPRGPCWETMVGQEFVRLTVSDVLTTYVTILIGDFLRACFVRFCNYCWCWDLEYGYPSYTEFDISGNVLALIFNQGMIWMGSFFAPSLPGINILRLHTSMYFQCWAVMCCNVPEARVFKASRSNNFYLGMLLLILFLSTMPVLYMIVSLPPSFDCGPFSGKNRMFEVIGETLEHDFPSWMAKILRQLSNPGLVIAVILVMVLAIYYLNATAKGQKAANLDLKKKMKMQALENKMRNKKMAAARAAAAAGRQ
inactive: [1] -0.016 | ralimetinib 0.156 | [2] -0.185 | [3] 0.204 | [4] -0.034 | [6] -0.104 | [7] 0.017 | [8] -0.045 | vemurafenib 0.089 | [9] -0.02 | [10] -0.164 | volasertib -0.021 | [11] -0.059 | sotrastaurin 0.141

TRAF7 (UniProt Q6Q0C0)
inactive: ralimetinib 0.046 | [2] -0.091 | [4] 0.023 | [5] -0.022 | [6] 0.07 | [7] -0.031 | vemurafenib -0.07 | [10] 0.053 | [11] 0.012 | [12] -0.065 | [13] 0.191 | saracatinib 0.132 | sotrastaurin -0.044

TMPO isoform 2 (UniProt P42167)
inactive: ibrutinib -0.108 | [5] -0.006 | vemurafenib 0.08 | barasertib 0.185 | [10] 0.075 | saracatinib 0.044

TPD52L2 isoform 3 (UniProt O43399)
inactive: ibrutinib 0.288 | ralimetinib 0.167 | [2] -0.038 | [3] 0.017 | [4] -0.007 | [7] 0.107 | barasertib 0.026 | [11] -0.028 | [12] -0.141 | [13] 0.135

UBAP2L (UniProt F8W726)
inactive: [1] 0.275 | [8] -0.025 | vemurafenib 0.094 | [9] -0.031 | volasertib -0.018 | sotrastaurin -0.052
active: [6] -0.547

UBAP2 (UniProt Q5JV08)
inactive: [4] -0.097

TMEM154 (UniProt Q6P9G4)
UniProt Q6P9G4, sequence (Q6P9G4 whole entry, looked up): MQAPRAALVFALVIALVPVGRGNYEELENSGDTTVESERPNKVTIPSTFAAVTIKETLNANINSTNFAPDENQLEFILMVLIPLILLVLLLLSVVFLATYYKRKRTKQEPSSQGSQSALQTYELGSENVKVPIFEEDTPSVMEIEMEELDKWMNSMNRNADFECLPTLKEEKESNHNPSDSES
inactive: ralimetinib -0.079 | [2] 0.164 | [5] 0.048 | [6] -0.052 | [7] 0.172 | [10] 0.022 | [11] -0.08 | saracatinib -0.036 | sotrastaurin 0.116

TSPAN3 (UniProt O60637)
active: [12] 0.663
inactive: [1] 0.008 | ralimetinib -0.069 | [2] -0.025 | [3] 0.05 | [4] -0.173 | [5] -0.099 | [7] 0.135 | [8] -0.04 | vemurafenib -0.075 | [9] -0.052 | [10] 0.01 | volasertib 0.073 | [11] -0.222 | [13] -0.3 | saracatinib -0.038

UBAP2L isoform 1 (UniProt Q14157)
UniProt Q14157, sequence (Q14157 whole entry, looked up): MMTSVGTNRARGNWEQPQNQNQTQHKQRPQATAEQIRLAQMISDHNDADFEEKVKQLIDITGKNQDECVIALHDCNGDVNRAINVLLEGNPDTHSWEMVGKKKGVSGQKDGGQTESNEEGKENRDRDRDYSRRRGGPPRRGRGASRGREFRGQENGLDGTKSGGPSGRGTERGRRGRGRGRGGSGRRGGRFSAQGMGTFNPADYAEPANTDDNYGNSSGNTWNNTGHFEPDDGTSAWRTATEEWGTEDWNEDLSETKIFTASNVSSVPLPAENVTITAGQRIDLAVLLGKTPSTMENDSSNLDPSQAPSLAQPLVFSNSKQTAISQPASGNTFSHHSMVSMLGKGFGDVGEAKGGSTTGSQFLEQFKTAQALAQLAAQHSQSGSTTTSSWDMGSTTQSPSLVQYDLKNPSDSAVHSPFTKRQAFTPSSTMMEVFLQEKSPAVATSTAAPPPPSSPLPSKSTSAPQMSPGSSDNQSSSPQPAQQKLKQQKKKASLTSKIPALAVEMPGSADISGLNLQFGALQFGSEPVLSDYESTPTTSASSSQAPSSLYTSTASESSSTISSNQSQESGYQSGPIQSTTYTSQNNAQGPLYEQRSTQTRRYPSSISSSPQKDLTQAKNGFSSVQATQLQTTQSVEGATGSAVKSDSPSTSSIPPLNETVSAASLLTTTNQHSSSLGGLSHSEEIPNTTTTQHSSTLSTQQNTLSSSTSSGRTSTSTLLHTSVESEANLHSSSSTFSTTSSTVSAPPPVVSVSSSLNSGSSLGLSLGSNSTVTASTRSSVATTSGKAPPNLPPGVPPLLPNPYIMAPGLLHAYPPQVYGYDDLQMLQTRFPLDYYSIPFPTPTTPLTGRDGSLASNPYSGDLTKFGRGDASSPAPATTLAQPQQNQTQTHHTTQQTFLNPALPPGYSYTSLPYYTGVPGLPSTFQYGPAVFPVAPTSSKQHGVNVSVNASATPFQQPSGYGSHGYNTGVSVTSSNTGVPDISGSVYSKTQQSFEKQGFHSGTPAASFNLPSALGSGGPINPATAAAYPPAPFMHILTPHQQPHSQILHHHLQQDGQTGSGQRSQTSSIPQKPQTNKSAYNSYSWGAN
active: [6] -0.833
inactive: ibrutinib -0.075 | ralimetinib -0.306 | [2] -0.123 | [4] 0.114 | [7] -0.161 | barasertib 0.001 | [11] 0.207 | sotrastaurin -0.105

TCF3 (UniProt X6REB3)
inactive: vemurafenib 0.075 | [12] 0 | [13] 0.128

UCP2 (UniProt P55851)
inactive: ralimetinib 0.091 | [2] -0.081 | [4] 0.073 | [6] -0.045 | [7] -0.1 | vemurafenib 0.09 | [11] -0.024 | sotrastaurin -0.001

TGFBR1 isoform 2 (UniProt P36897)
active: saracatinib 1.04
inactive: [3] -0.032 | [5] -0.043 | [10] -0.005

TLK2 isoform 3 (UniProt Q86UE8)
inactive: [12] 0.104 | [13] -0.036

U2AF1L5 (UniProt P0DN76)
inactive: [1] -0.047 | ralimetinib -0.019 | [2] 0.001 | [3] 0.069 | [4] -0.008 | [5] -0.003 | [7] 0.143 | [8] 0.011 | [9] -0.013 | [10] 0.027 | volasertib -0.036 | [11] 0.015 | [13] 0.389 | saracatinib -0.007
active: [12] -1.21

TJP1 (UniProt H0Y3R8)
inactive: [12] 0.048 | [13] -0.16

TRIM3 (UniProt O75382)
inactive: [1] -0.06 | [3] -0.09 | [8] 0.048 | vemurafenib 0.13 | [9] -0.085 | [10] -0.029 | volasertib 0.09

TCF3 isoform 2 (UniProt P15923)
UniProt P15923, sequence (P15923 whole entry, looked up): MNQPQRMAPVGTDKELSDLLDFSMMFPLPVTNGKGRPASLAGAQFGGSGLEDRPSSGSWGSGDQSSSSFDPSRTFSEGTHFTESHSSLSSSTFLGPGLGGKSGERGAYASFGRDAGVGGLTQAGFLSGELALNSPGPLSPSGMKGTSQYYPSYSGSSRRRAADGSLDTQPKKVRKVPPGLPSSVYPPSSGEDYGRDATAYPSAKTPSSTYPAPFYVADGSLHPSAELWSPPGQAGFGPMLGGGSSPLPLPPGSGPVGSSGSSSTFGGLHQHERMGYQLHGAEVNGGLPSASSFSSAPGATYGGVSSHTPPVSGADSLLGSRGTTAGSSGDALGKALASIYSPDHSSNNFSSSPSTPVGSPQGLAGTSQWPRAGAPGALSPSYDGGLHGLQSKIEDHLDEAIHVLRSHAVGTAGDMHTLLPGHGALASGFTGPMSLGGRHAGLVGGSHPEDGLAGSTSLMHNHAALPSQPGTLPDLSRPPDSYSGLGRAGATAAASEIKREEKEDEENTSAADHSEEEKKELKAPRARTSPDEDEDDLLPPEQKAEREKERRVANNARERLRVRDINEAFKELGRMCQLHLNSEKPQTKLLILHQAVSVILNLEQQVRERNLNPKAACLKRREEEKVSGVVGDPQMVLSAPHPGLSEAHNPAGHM
inactive: ralimetinib -0.118 | [2] -0.103 | [3] 0.046 | [6] -0.1 | [7] 0.118 | [11] 0.065 | sotrastaurin 0.043

TTLL12 (UniProt V9GY16)
inactive: ibrutinib -0.32 | ralimetinib -0.339 | [2] -0.165 | [3] -0.333 | [6] 0.031 | [7] -0.009 | vemurafenib 0.261 | barasertib 0.102 | [10] 0.227 | [11] -0.465 | [12] -0.393 | [13] 0.133 | sotrastaurin -0.175

TLE3 (UniProt H0YL70)
inactive: [5] 0.004 | saracatinib 0.152

UBR4 isoform 4 (UniProt Q5T4S7)
inactive: [1] 0.131 | ralimetinib -0.092 | [2] -0.201 | [3] 0.111 | [5] 0.331 | [7] -0.02 | [8] 0.034 | vemurafenib 0.02 | [9] -0.1 | [10] -0.096 | volasertib -0.104 | [11] 0.077 | saracatinib 0.061

TM2D3 (UniProt Q9BRN9)
active: [12] -0.934
inactive: ibrutinib 0.02 | ralimetinib -0.14 | [2] -0.157 | [3] -0.201 | [7] 0.07 | barasertib -0.105 | [10] -0.079 | [11] 0.199 | [13] 0.444

TFPI isoform 2 (UniProt P10646)
UniProt P10646, sequence (P10646 whole entry, looked up): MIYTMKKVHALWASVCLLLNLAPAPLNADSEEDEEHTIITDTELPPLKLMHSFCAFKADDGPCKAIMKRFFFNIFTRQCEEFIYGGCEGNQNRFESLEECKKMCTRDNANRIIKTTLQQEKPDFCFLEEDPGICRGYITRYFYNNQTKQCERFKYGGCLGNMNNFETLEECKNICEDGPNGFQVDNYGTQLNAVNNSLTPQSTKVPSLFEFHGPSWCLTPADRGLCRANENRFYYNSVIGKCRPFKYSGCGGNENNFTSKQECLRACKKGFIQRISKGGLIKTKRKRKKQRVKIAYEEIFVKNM
inactive: [6] -0.034 | vemurafenib 0 | sotrastaurin -0.011
